Compound activity from PubChem BioAssay.
Only some compounds are listed: those with a hit (about 15% of all), similar ones and a draw of the others.
TDP1 cell noCPT: qHTS for Inhibitors of human tyrosyl-DNA phosphodiesterase 1 (TDP1): qHTS in cells in absence of CPT | Potency, µM (doses to about 46.2 µM), for the others: at the highest dose activity change, negative = growth inhibition, most hits filed as inhibitors | DT40 Tdp1-/- hTDP1 cells, no CPT, ATP luminescence, 48 h | AID 686978, 2013 | 420,000 compounds, 15% hits; note: nearly all actives have a fitted effect of over 55% in size
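Chicken DT40 Tdp1-/- cells stably complemented with human TDP1 were seeded at 400 cells/well with DMSO in place of 20 nM camptothecin. After compound pinning, cells grew at least 48 hr at 37 °C; viability read by CellTiter-Glo luminescence.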
RORg inh: qHTS for inhibitors of ROR gamma transcriptional activity; Drosophila S2 Gal4-RORgamma UAS-luciferase reporter, 20 h; Nuclear receptor ROR-gamma (Mus musculus), P51450; AID 2551, 2010; Potency, µM (titrated, usually from 53.6 µM), inactives show at the top dose activity change, negative = inhibition, usual class: inhibitors; 310,000 compounds, 5.4% hits; note: nearly all actives have a fitted effect of over 60% in size
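Schneider cells (Drosophila), stable Gal4 DBD–ROR gamma + UAS-luc; 1 hr cmpd preincubation; Cu2+ induction 700 uM final; 20 hr ambient; luminescence.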
Gal4-VP16 FLuc: VP16 counterscreen qHTS for inhibitors of ROR gamma transcriptional activity; Drosophila S2 Gal4-VP16 UAS-luciferase, luminescence, 20 h; Potency, µM (titrated, usually from 53.6 µM), without a hit: at the top dose activity, negative = inhibition, most hits filed as inhibitors; 310,000 compounds, 3.5% hits; AID 2546, 2010;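 note: Gal4-VP16 expression switched on by copper sulfate through the metallothionein promoter; nearly all actives have a fitted effect of over 50% in size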
TDP1 cell CPT: qHTS for Inhibitors of human tyrosyl-DNA phosphodiesterase 1 (TDP1): qHTS in cells in presence of CPT | chicken DT40 Tdp1-/-;hTDP1 cells + 20 nM CPT, ATP luminescence, 48 h | Potency, µM (highest dose often 46.2 µM), for inactives: top-dose activity change, negative = growth inhibition, hits mostly inhibitors | 420,000 compounds, 12% hits | AID 686979, 2013; note: nearly all actives have a fitted effect of over 55% in size
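Chicken DT40 Tdp1-/- cells stably complemented with human TDP1 were seeded at 400 cells/well in medium containing 20 nM camptothecin, exposed to pin-transferred compounds, and grown at 37 °C for at least 48 hr. Viability was read as ATP luminescence.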
ELG1 repair inh: qHTS screen for small molecules that inhibit ELG1-dependent DNA repair in human embryonic kidney (HEK293T) cells expressing luciferase-tagged ELG1; HEK293T ELG1-luciferase reporter, luminescence, 16 h; DNA damage induced by 5-fluorouridine; Potency, µM (highest dose often 46.1 µM), inactives show at the top dose activity change, negative = inhibition, hits mostly inhibitors; 330,000 compounds, 2.3% hits; AID 504467, 2011; note: nearly all actives have a fitted effect of over 55% in size
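HEK293T cells expressing luciferase-tagged ELG1 (2,000/well) received 5-Fluorouridine plus compound or DMSO for 16 hr at 37 °C. Luciferase was read by ONE-Glo luminescence after 30 min at room temperature.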
ALOX12 inh: Primary qHTS assay for inhibitors of human arachidonate 12S-lipoxygenase (ALOX12): Round 2; Polyunsaturated fatty acid lipoxygenase ALOX12 (Homo sapiens), P18054; purified 12hLO, xylenol orange hydroperoxide absorbance; Potency, µM (highest dose often 108 µM), for inactives: at the highest dose activity change, negative = inhibition, usual class: inhibitors; 580,000 compounds, 1.1% hits
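Hydroperoxide product was detected by ferrous iron/xylenol orange as the 573 to 405 nm absorbance ratio. Arachidonic acid at 40 uM (final) was turned over for 30 min at room temperature by 150 nM human 12hLO, pH 7.0 Hepes buffer, after 15 min compound preincubation.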
Starred values were filed as active, the others as inactive; [ ] = another dose, or the depositor's remark. Calls come from the whole dose curve; as a rule, active = well fitted curve in the direction sought with a large enough effect; inconclusive = small, poorly fitted or top-dose-only effect, or another doubt; inactive = no such curve, though single readings can be large; an effect the other way counts as inactive or inconclusive. % is set by controls: 0 for no effect and ±100 for the full control effect; potency is the fitted concentration of half-maximal effect.

For NC(=O)Nc1ccc(C(=O)OCC(=O)Nc2ccc(Cl)cc2C(=O)c2ccccc2)cc1 the results were TDP1 cell noCPT 0.5%, RORg inh inconclusive, Gal4-VP16 FLuc 5.7%, TDP1 cell CPT -1.8%, ELG1 repair inh 20.6µM* and ALOX12 inh 12.3%.
Screening Cc1cc(OC(=O)c2ccco2)c2c3c(c(=O)oc2c1)CCC3 returned TDP1 cell noCPT 23.1µM*, RORg inh 12.0%, Gal4-VP16 FLuc inconclusive, TDP1 cell CPT inconclusive, ELG1 repair inh -14.6% and ALOX12 inh 7.0%.
`O=C(Cn1cnc2ccccc2c1=O)NCC(=O)N1CCC2(CC1)OCCO2` gave TDP1 cell noCPT -8.2%, RORg inh -22.9%, Gal4-VP16 FLuc 6.8%, TDP1 cell CPT -0.1%, ELG1 repair inh 1.4% and ALOX12 inh 178.8%.
For CN(C)S(=O)(=O)c1ccc(C(=O)NCCSc2c(-c3ccccc3)[nH]c3ccccc23)cc1 the results were TDP1 cell noCPT 6.51µM*, TDP1 cell CPT 6.51µM* and ALOX12 inh -5.8%.
`CNCc1cn(C[C@H]2CC3CCN2C[C@@H]3C(=O)NC2CC2)nn1` (stereo partly specified) gave ALOX12 inh 14.7%[176 µM].
`O=C(NCc1ccc(F)cc1)[C@H]1CN2CCC1C[C@@H]2Cn1cc(C2(O)CCCCC2)nn1` (stereo partly specified) gave ALOX12 inh 11.1%.
For COc1cccc(-n2c(=S)[nH]c3ccccc3c2=O)c1 the results were TDP1 cell noCPT inconclusive, RORg inh 4.47µM*, Gal4-VP16 FLuc inconclusive, TDP1 cell CPT -0.6%, ELG1 repair inh inconclusive and ALOX12 inh 2.7%.
CCOC(=O)[C@]12Cc3cc4ccccc4cc3[C@H]1N(Cc1ccccc1)C(=O)c1cc(OC)ccc12 was read as TDP1 cell noCPT 6.51µM*, TDP1 cell CPT 8.2µM* and ALOX12 inh inconclusive.
`COc1ccc2c(c1)c(C(=O)NC(C)C(C)C)c(C)n2C1CC1` (stereo unspecified) gave ALOX12 inh 3.7%.
For Nc1nc(F)nc2c1ncn2[C@@H]1O[C@H](CO)[C@@H](O)[C@@H]1O the results were TDP1 cell noCPT 0.164µM*, RORg inh -7.0%, Gal4-VP16 FLuc -13.5%, TDP1 cell CPT 0.206µM*, ELG1 repair inh -0.5% and ALOX12 inh 5.2%.
Screening O=C1CCN(C(=O)CCCn2c(=O)oc3ccccc32)CC1 returned TDP1 cell noCPT -4.9%, RORg inh 7.7%, Gal4-VP16 FLuc -5.4%, TDP1 cell CPT 19.9%, ELG1 repair inh 15.1% and ALOX12 inh 10.5%.
Screening COc1ccc(C(Nc2cccc([N+](=O)[O-])c2)P(=O)(OC(C)C)OC(C)C)cc1 (stereo unspecified) returned TDP1 cell noCPT 16.4µM*, RORg inh -1.1%, Gal4-VP16 FLuc -2.9%, TDP1 cell CPT 16.4µM*, ELG1 repair inh 0.0% and ALOX12 inh 0.0%.
`COC1=C(C)C(=O)c2c(c(COC(N)=O)c3n2C[C@@H]2[C@@H]3N2C)C1=O` (stereo partly specified) gave TDP1 cell noCPT 0.0251µM* and TDP1 cell CPT 0.1µM*.
